The structures appear in SMILES notation. Inconclusive results are not listed. Calls of active or inactive are those of the source. Unless noted, calls follow the shape of the dose curve; as a rule, active = well fitted curve in the direction sought with a large enough effect in the repeat runs; inconclusive = weak or mixed curves; inactive = no such curve, though single readings can be large; an effect the other way counts as inactive or inconclusive.

Test [1] is described as follows: qHTS assay for small molecules that induce genotoxicity in human embryonic kidney cells expressing luciferase-tagged ATAD5 (AID 651632). Also: nearly all actives have a fitted effect of over 15% in size. In outline:
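DMSO vehicle served as the control. HEK293T reporter cells, 16 hr at 37C, then 30 min Amplite at room temperature; ATAD5 induction is measured as luciferase activity.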

A short description of test [2]: qHTS assay for small molecule agonists of the p53 signaling pathway - cell viability (AID 651633; calls by dose curve;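 also: p53RE-bla HCT reporter cells with a stable beta-lactamase p53 reporter; series mostly up to about 83 µM; nearly all actives have a fitted effect of over 30% in size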). The gist of the method: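 p53RE-bla cells, seeded at 4,000 per well and rested 5 h at 37 C/5% CO2, received compounds in DMSO for 16 h at 37 C. CellTiter-Glo was then added, and luminescence was read after 30 min at room temperature to gauge cytotoxicity.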
Test [3] in a line: qHTS assay for small molecule disruptors of the mitochondrial membrane potential - cell viability (AID 720634; calls by dose curve;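 also: human HepG2 liver cancer cells; series mostly up to about 83 µM; nearly all actives have a fitted effect of over 20% in size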). The gist of the method:
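Viability of HepG2 cells is scored from ATP content by luminescence; cells are exposed to compound for 1 hr at 37 C and 5% CO2, then dosed with m-MPI dye before the CellTiter-Glo reagent.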
Background: In qHTS, concentration-response curves come from the screen itself.

A short description of test [4]: qHTS assay for small molecule disruptors of the mitochondrial membrane potential (AID 720635). Also: potency is read from the fitted curve at half-maximal effect. The gist of the method: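 HepG2 cells (2,000/well) attached overnight at 37C, then took compound for 1 hr at 37C, 5% CO2. Mito-MPS dye was added for 30 min; fluorescence was read at 490/535 nm (monomers) and 540/590 nm (aggregates).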
Test [5] can be described thus: qHTS assay to test for compound auto fluorescence at 590 nm (red) in HepG2 cells (AID 720674). In outline: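 Intrinsic compound fluorescence in the red window (Ex/Em 540/590 nm) is measured in attached HepG2 cells exposed for 1 hr, DMSO vehicle as baseline, benchmarked to Rose Bengal sodium.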
The nature of test [6]: qHTS assay to test for compound auto fluorescence at 535 nm (green) in HepG2 cells (AID 720675).
The nature of test [7]: qHTS assay to test for compound auto fluorescence at 460 nm (blue) in HEK293 cells (AID 720678). In outline:
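After cell attachment (4-5 hr, 37C), compounds were pinned onto HEK293 monolayers in 10% dialyzed FBS medium. The blue channel (405/460 nm) was read following overnight culture. Equivalency was calculated against triamterene.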

Test [8] in a line: qHTS assay to test for compound auto fluorescence at 590 nm (red) in HEK293 cells (AID 720679). In outline: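 Plates of HEK293 cells (10% dialyzed FBS) are treated with 23 nL compound or DMSO vehicle after a 4-5 hr attachment period, incubated overnight at 37C, and read for red fluorescence at 540/590nm.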
A short description of test [9]: qHTS assay to test for compound auto fluorescence at 535 nm (green) in HEK293 cells (AID 720680).
Test [10] is described as follows: qHTS assay to test for compound auto fluorescence at 460 nm (blue) in HEK293 cell free culture (AID 720681). In outline:
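Test compounds were pinned into cell-free culture medium (DMEM with 10% FBS) and fluorescence was read directly at Ex/Em 405/460 nm. Signals were expressed as fluorescence equivalents of triamterene, with DMSO vehicle as control.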

A short description of test [11]: qHTS assay to test for compound auto fluorescence at 535 nm (green) in HEK293 cell free culture (AID 720682). In outline:
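Green-channel intensity (Ex/Em 485/535 nm) was recorded from compound-treated wells containing only DMEM with 10% FBS. Fluorescein provided the equivalency standard.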

Test [12] can be described thus: qHTS assay to test for compound auto fluorescence at 590 nm (red) in HEK293 cell free culture (AID 720683). The gist of the method: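 Tox21 10K library compounds were pinned into cell-free DMEM with 10% FBS and fluorescence was read at excitation 540 nm. Activity is expressed as Rose Bengal sodium equivalency.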
A short description of test [13]: qHTS assay to test for compound auto fluorescence at 590 nm (red) in HepG2 cell free culture (AID 720684). In outline:
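Ex 540 / Em 590 nm read of compound in cell-free MEM (10% FBS). Rose Bengal sodium reference.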

A short description of test [14]: qHTS assay to test for compound auto fluorescence at 460 nm (blue) in HepG2 cell free culture (AID 720685). The gist of the method: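 Cell-free plates of MEM plus 10% FBS received 23 nL compound or DMSO vehicle; blue-channel (405/460 nm) intensity scored against triamterene as reference fluorophore.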
The nature of test [15]: qHTS assay to test for compound auto fluorescence at 535 nm (green) in HepG2 cell free culture (AID 720686).
A short description of test [16]: qHTS assay to test for compound auto fluorescence at 460 nm (blue) in HepG2 cells (AID 720687). In outline:
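Cells (2,000/well in MEM with 10% FBS) attached overnight at 37 C, then were exposed to compound or DMSO for 1 hr at 37 C, 5% CO2. Fluorescence read at Ex/Em 405/460 nm, expressed as triamterene-equivalent signal.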

The target in test [17] is Glucocorticoid receptor (Homo sapiens) (UniProt P04150). Briefly: qHTS assay to identify small molecule agonists of the glucocorticoid receptor (GR) signaling pathway (AID 720691; active = well fitted activation curve with a large enough effect in the signal ratio in the repeat runs, not every such curve was filed as active; the % refers to the signal ratio; also: potency is read from the fitted curve at half-maximal effect). In outline: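 Compounds in DMSO, alongside positive controls, were added to GR-bla HeLa reporter cells and incubated 18 h at 37 C; GRE-driven beta-lactamase was detected by fluorescence after 2 h with FRET substrate at room temperature.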
Sequence of Glucocorticoid receptor (Homo sapiens) (P04150 whole entry, looked up): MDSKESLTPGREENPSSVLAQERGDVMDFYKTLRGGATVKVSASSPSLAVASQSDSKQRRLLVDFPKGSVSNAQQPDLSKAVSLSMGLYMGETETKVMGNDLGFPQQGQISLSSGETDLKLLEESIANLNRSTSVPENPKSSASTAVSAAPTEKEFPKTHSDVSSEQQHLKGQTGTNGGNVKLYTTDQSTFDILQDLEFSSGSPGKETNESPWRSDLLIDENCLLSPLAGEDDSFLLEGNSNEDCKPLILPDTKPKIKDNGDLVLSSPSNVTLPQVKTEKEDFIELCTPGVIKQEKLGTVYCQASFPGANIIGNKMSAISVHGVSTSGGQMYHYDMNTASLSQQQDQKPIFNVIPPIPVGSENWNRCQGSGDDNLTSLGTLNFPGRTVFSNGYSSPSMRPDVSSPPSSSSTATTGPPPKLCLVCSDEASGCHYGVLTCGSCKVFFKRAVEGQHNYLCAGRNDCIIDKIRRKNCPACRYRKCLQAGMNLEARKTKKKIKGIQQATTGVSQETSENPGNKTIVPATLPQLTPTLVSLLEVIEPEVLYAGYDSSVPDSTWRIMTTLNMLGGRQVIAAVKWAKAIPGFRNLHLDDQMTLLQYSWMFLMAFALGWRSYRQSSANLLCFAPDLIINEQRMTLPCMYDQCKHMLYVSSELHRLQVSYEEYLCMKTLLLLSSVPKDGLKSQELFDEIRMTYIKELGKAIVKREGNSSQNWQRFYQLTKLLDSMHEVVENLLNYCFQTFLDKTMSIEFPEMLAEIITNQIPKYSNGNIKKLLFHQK

Test [18] has the same target. Briefly: qHTS assay to identify small molecule antagonists of the glucocorticoid receptor (GR) signaling pathway (AID 720692; active = well fitted inhibition curve with a large enough effect in the signal ratio in the repeat runs, not every such curve was filed as active; the % refers to the signal ratio). In outline: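 In a 1536-well cell format, compounds were added 4 h after seeding GR-bla HeLa cells, together with dexamethasone at 5 nM final; reporter activity was measured by FRET-substrate fluorescence following 18 h at 37 C.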
Test [19] can be described thus: qHTS assay for small molecules that induce genotoxicity in human embryonic kidney cells expressing luciferase-tagged ATAD5 - cell viability (AID 651634; calls by dose curve; also: nearly all actives have a fitted effect of over 25% in size). In outline: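 Here HEK293T cells with the ATAD5 luciferase reporter are incubated with test compounds for 15.5 hr, and cytotoxicity is then gauged by measuring protease activity in live cells using fluorescence.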

For `CC(=O)OCC(CCn1cnc2cnc(N)nc21)COC(C)=O`, the Potency entry in test [1], in test [3], in test [4], in [17] and in test [18] was “inactive” in each case. The call in test [2], in [5], in [6], in test [7], in test [8] and in test [9] was inactive. For the same compound, the call in [10], in test [11], in test [12], in [13], in test [14] and in [15] was inactive. In addition, the outcome in [16] was inactive.

For the compound `CCOC(=O)CC(C)=O`, the Potency entry in test [19] was “inactive”. Further, the call in test [5], in [6], in [7], in test [8], in [9] and in [10] was inactive. Further, the result in test [11], in test [12], in test [13], in [14], in test [15] and in test [16] was inactive.

As to `Cc1[nH]c(=O)c(C#N)cc1-c1ccc2nccn2c1`, the Potency result in test [1], in test [3], in test [17] and in test [18] was “inactive” each time. Further, the outcome in [2], in test [5], in test [6], in test [7], in test [8] and in test [9] was inactive. Besides, the compound was classed as inactive in test [10], in test [11], in [12], in [13], in test [14] and in [15]. The compound was classed as inactive in test [16].

In the case of `C=C(C)CS(=O)(=O)O`, the Potency result in test [1], in test [19], in [17] and in test [18] was “inactive” each time. The result in test [2], in test [5], in test [6], in test [7], in test [8] and in test [9] was inactive. Moreover, the compound was called inactive in [10], in [11], in test [12], in test [13], in test [14] and in test [15]. For the same compound, in [16], the outcome was inactive.

On to `CCCCOCCOCCOCc1cc2c(cc1CCC)OCO2`, for which, in test [4], the Potency was 55.1 µM (active). The call in test [5], in [6], in [7], in test [8], in test [9] and in [10] was inactive. Further, the compound was called inactive in [11], in test [12], in [14], in test [15] and in test [16].

With `CO[C@]12C[C@@H](COC(=O)c3cncc(Br)c3)CN(C)[C@@H]1Cc1cn(C)c3cccc2c13`, the Potency entry in test [1], in test [4], in test [17] and in [18] was “inactive” in each case. The outcome in test [5], in test [6], in test [7], in test [8], in test [9] and in [10] was inactive. The outcome in [11], in test [12], in test [13], in test [14], in test [15] and in test [16] was inactive.

In the case of `NC(CSCC(=O)O)C(=O)O` (stereo not given), the Potency entry in test [1] and in [3] was “inactive” each time. For the same compound, the compound was classed as inactive in [2], in test [5], in test [6], in test [7], in test [8] and in test [9]. For the same compound, the compound was classed as inactive in test [10], in test [11], in [12], in test [13], in test [14] and in test [15]. Besides, the call in test [16] was inactive.

Take `Nc1c[n+](N2CCOCC2)no1`: the Potency entry in [1], in [3], in test [4], in test [17] and in [18] was “inactive” each time. For the same compound, the call in test [2], in [5], in [6], in [7], in [8] and in [9] was inactive. For the same compound, the compound was classed as inactive in test [10], in test [11], in test [12], in test [13], in test [14] and in [15]. The compound was classed as inactive in test [16].

Turning to `CC(=O)N(CC(O)CO)c1c(I)c(C(=O)NCCO)c(I)c(C(=O)NCC(O)CO)c1I` (stereo not given), the Potency result in test [1], in [19] and in [4] was “inactive” each time. Besides, the compound was called inactive in test [5], in test [6], in [7], in [8], in [9] and in [10]. Also, the result in test [11], in test [12], in [13], in test [14], in test [15] and in test [16] was inactive.

As to `O=C1CCCN1C1CCCCC1`, the Potency entry in [1], in test [19] and in [17] was “inactive” throughout. For the same compound, the call in test [5], in test [6], in test [7], in test [8], in [9] and in test [10] was inactive. Also, the outcome in test [11], in test [12], in test [13], in test [14], in test [15] and in test [16] was inactive.

With `CCCCNC(=O)NCCCC`, the Potency entry in test [1], in test [19], in [3], in test [17] and in [18] was “inactive” in each case. Besides, the outcome in [2], in test [5], in [6], in test [7], in [8] and in [9] was inactive. In addition, the compound was classed as inactive in [10], in test [11], in test [12], in test [13], in test [14] and in test [15]. The compound was called inactive in test [16].

For `CN(C)CCCN1c2ccccc2CCc2ccc(Cl)cc21`, the result in [2], in test [5], in test [6], in test [7], in test [8] and in test [9] was inactive. Moreover, the compound was called inactive in [10], in test [11], in test [12], in test [13], in [14] and in test [15]. Besides, in [16], the result was inactive. The Potency entry in test [19], in [3] and in test [17] was “inactive” in each case.

In the case of `Cc1ccc(C#N)cc1`, the Potency entry in test [1], in test [19], in test [3], in test [17] and in [18] was “inactive” throughout. In addition, the outcome in test [2], in test [5], in [6], in test [7], in [8] and in test [9] was inactive. In addition, the compound was classed as inactive in test [10], in [11], in test [12], in [13], in [14] and in test [15]. Also, the outcome in test [16] was inactive.

As to `CCCC(=O)O[C@]1(C(=O)CO)CC[C@H]2[C@@H]3CCC4=CC(=O)CC[C@]4(C)[C@H]3[C@@H](O)C[C@@]21C`, the Potency entry in [19] and in [3] was “inactive” each time. The outcome in test [5], in test [6], in test [7], in [8], in test [9] and in test [10] was inactive. In addition, the compound was classed as inactive in [11], in test [12], in [14], in test [15] and in test [16]. Further, in test [17], the Potency is 0.213 µM (active).

In the case of `C[C@H](NC(CCc1ccccc1)C(=O)O)C(=O)N1CCC[C@H]1C(=O)O` (stereo not given in full), the Potency entry in [1], in test [19], in [3], in test [4], in [17] and in [18] was “inactive” throughout. The result in [5], in test [6], in [7], in test [8], in [9] and in test [10] was inactive. The call in test [11], in test [12], in [13], in [14], in [15] and in test [16] was inactive.

As for `CC(=O)OC/C=C(\C)CC/C=C(\C)CCC=C(C)C`, the Potency result in [1], in [19], in test [3] and in test [4] was “inactive” throughout. Moreover, the call in [5], in test [6], in test [7], in test [8], in [9] and in [10] was inactive. Besides, the compound was called inactive in test [11], in [12], in test [14], in test [15] and in [16].

These data come from PubChem BioAssay (Tox21).
